Results published in PubChem BioAssay (NCI).
This is part of a sample that, as a whole, favours compounds with a hit. Of some 83,000 tested, about 20% had one in any assay.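 Compound tested at a single concentration for 48 hours in 96-well plates; a percent growth value below 10 was scored as active.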 Values without a mark were called inactive. The source made the active and inactive calls.

What was measured:
Experiment in all cases: NCI-60 one-dose screen, 48 h (100 = growth as untreated, 0 = no growth, -100 = all killed)
Details in all cases: 10 µM unless noted
[1] = tested on: NCI-H23 lung
[2] = tested on: NCI-H226 lung
[3] = tested on: NCI-H322M lung
[4] = tested on: HOP-62 NSCLC
[5] = tested on: NCI-H460 lung
[6] = tested on: HOP-92 NSCLC
[7] = tested on: NCI-H522 lung
[8] = tested on: A549/ATCC NSCLC
[9] = tested on: 786-0 renal
[10] = tested on: COLO 205 colon

SMILES: C/C(=N/NC(N)=S)c1sc(Nc2cccc(Cl)c2)nc1C
- growth [1]: 89.4%
- growth [2]: 92%
- growth [3]: 77.9%
- growth [4]: 102%
- growth [5]: 92.9%
- growth [6]: 62.6%
- growth [7]: 42.6%
- growth [8]: 92.5%
- growth [9]: 84.3%
- growth [10]: 84.9%

SMILES: CCCCCCCNC(=O)CCCNc1ncnc2c1ncn2-c1cccc(C(C)O)c1 (stereo not given)
- growth [1]: 90.7%
- growth [2]: 79.3%
- growth [3]: 108%
- growth [4]: 95.9%
- growth [5]: 99.8%
- growth [6]: 96.6%
- growth [7]: 80.9%
- growth [8]: 94.5%
- growth [9]: 97.3%
- growth [10]: 92.9%

SMILES: COc1ccc(/C=N/Nc2cc(=O)[nH]c3ccc(C)cc23)cc1
- growth [1]: 70%
- growth [2]: 81.5%
- growth [3]: 86.8%
- growth [4]: 86.3%
- growth [5]: 103%
- growth [6]: 88%
- growth [7]: 75.2%
- growth [8]: 91.3%
- growth [9]: 105%
- growth [10]: 106%

SMILES: Cc1cccc(NCc2cn(-c3ccc(C(=O)O)cc3)nc2-c2ccc(C(=O)O)cc2)n1
- growth [1]: 110%
- growth [2]: 99.8%
- growth [3]: 105%
- growth [4]: 104%
- growth [5]: 104%
- growth [6]: 105%
- growth [7]: 95.8%
- growth [8]: 104%
- growth [9]: 102%
- growth [10]: 111%

SMILES: COc1ccc2sc3c(NCCCN(C)C)nc4ccccc4c3c(=O)c2c1
- growth [1]: 56.7%
- growth [2]: 82.4%
- growth [3]: 80.3%
- growth [4]: 74.7%
- growth [5]: -69.5% (active)
- growth [6]: 20%
- growth [7]: 79.4%
- growth [8]: 73.9%
- growth [9]: 68.5%
- growth [10]: -1.26% (active)

SMILES: CCOC(=O)Cn1c(=O)c2c(c3ccccc3n2C)n2nnc(-c3ccccc3)c12
- growth [1]: 102%
- growth [2]: 128%
- growth [3]: 115%
- growth [4]: 95.5%
- growth [5]: 102%
- growth [6]: -15.2% (active)
- growth [7]: 92.6%
- growth [8]: 106%
- growth [9]: 104%
- growth [10]: 114%

SMILES: CCC(C)(c1cc(C(C)(C)C)c(O)c(C(C)(C)C)c1)c1cc(C(C)(C)C)c(O)c(C(C)(C)C)c1
- growth [1]: 96.2%
- growth [2]: 100%
- growth [3]: 98%
- growth [4]: 92.4%
- growth [5]: 106%
- growth [6]: 92.9%
- growth [7]: 86.4%
- growth [8]: 93.5%
- growth [9]: 99.2%
- growth [10]: 107%

SMILES: c1ccc2cc(C[n+]3ccn(CCCCCCn4cc[n+](Cc5ccc6ccccc6c5)c4)c3)ccc2c1
- growth [1]: 30.5%
- growth [2]: 69.6%
- growth [3]: 76.2%
- growth [4]: 55.8%
- growth [5]: 24.6%
- growth [6]: 59.9%
- growth [7]: 33.1%
- growth [8]: 38.6%
- growth [9]: 83.6%
- growth [10]: 27.9%

SMILES: COC(=O)CCC/C=C\C[C@H]1C=CC(=O)/C1=C/C[C@@H](O)CCc1cccc(C(F)(F)F)c1
- growth [1]: -13.7% (active)
- growth [2]: -48.4% (active)
- growth [3]: -14.3% (active)
- growth [4]: -47.3% (active)
- growth [5]: -41.8% (active)
- growth [6]: -37.1% (active)
- growth [7]: -75.1% (active)
- growth [8]: -24.2% (active)
- growth [9]: -61.1% (active)
- growth [10]: -49.3% (active)

SMILES: COc1cc2cc(Oc3ccc(NC(=O)Nc4cccc(C(F)(F)F)c4)cc3)c(C)nc2cc1OCCN1CCOCC1
- growth [1]: 15.4%
- growth [2]: 57%
- growth [3]: 80.4%
- growth [4]: 50.8%
- growth [5]: 16.4%
- growth [6]: 33.9%
- growth [7]: 29.3%
- growth [8]: 15.8%
- growth [9]: 67.3%
- growth [10]: 35.5%

SMILES: COc1ccc(CN2c3ccccc3Sc3ccccc32)c(F)c1
- growth [1]: 50.5%
- growth [2]: 56.1%
- growth [3]: 44.7%
- growth [4]: 26.6%
- growth [5]: 11%
- growth [6]: 33.2%
- growth [7]: -12% (active)
- growth [8]: 34.1%
- growth [9]: 42.2%
- growth [10]: 11.7%

SMILES: CCc1ccc(Oc2c(-c3ccc(OCc4ccc(Cl)cc4)cc3O)nn(C)c2C(F)(F)F)cc1
- growth [1]: -14.2% (active)
- growth [2]: 6.86% (active)
- growth [3]: 13.6%
- growth [4]: -35.2% (active)
- growth [5]: -20% (active)
- growth [6]: -25.3% (active)
- growth [7]: -33.5% (active)
- growth [8]: 3.73% (active)
- growth [9]: -37% (active)
- growth [10]: -75.2% (active)

SMILES: O=S(=O)(NCCCNc1cc(-c2c(-c3cccc(O)c3)nc3sccn23)ccn1)c1cccc2ccccc12
- growth [1]: 39.8%
- growth [2]: 41.1%
- growth [3]: 78.8%
- growth [4]: 67.2%
- growth [5]: 39.7%
- growth [6]: 97.3%
- growth [7]: 51.2%
- growth [8]: 58.9%
- growth [9]: 51.2%
- growth [10]: 35.5%

SMILES: O=C1CCC/C=C\C[C@H]2C=CC(=O)/C2=C/C[C@H](CCc2cccc(C(F)(F)F)c2)O1
- growth [1]: -22% (active)
- growth [2]: -36.2% (active)
- growth [3]: -44.6% (active)
- growth [4]: -73.7% (active)
- growth [5]: -24.6% (active)
- growth [6]: -46.5% (active)
- growth [7]: -88.7% (active)
- growth [8]: 0.826% (active)
- growth [9]: -79.2% (active)
- growth [10]: -84.8% (active)

SMILES: O=C(O)c1cn(C2CC2)c2cc(N3CCN(C(=O)Nc4nc(-c5ccc(Cl)cc5)cs4)CC3)c(F)cc2c1=O
- growth [1]: 8.09% (active)
- growth [2]: 19.7%
- growth [3]: 4.8% (active)
- growth [4]: 20.5%
- growth [5]: 8.14% (active)
- growth [6]: -22.2% (active)
- growth [7]: -6.18% (active)
- growth [8]: 6.96% (active)
- growth [9]: 22.6%
- growth [10]: 6.21% (active)

SMILES: CCCCn1c(-c2ccc(-c3nc(-c4ccc(Cl)cc4)no3)cc2)nc(-c2ccccc2)c1-c1ccccc1
- growth [1]: 68.2%
- growth [2]: 84.2%
- growth [3]: 90.4%
- growth [4]: 92.4%
- growth [5]: 95.6%
- growth [6]: 75.4%
- growth [7]: 75.2%
- growth [8]: 36.3%
- growth [9]: 82%
- growth [10]: 98.8%

SMILES: CCOC(=O)/C=C1\S/C(=N\Nc2ccc([N+](=O)[O-])cc2[N+](=O)[O-])N(Cc2ccccc2)C1=O
- growth [1]: 76.8%
- growth [2]: 93.1%
- growth [3]: 97.9%
- growth [4]: 103%
- growth [5]: 93.1%
- growth [6]: 71.5%
- growth [7]: 68.6%
- growth [8]: 93.2%
- growth [9]: 91.2%
- growth [10]: 99.1%

SMILES: CCCCn1c(=O)c(-c2cc(-c3ccc(Cl)cc3)nc(-c3ccc(Cl)cc3)c2)cc2ccc(Cl)cc21
- growth [1]: 97.8%
- growth [2]: 98.5%
- growth [3]: 98.4%
- growth [4]: 97.5%
- growth [5]: 106%
- growth [6]: 88.3%
- growth [7]: 98.4%
- growth [8]: 105%
- growth [9]: 103%
- growth [10]: 105%

SMILES: COc1ccc(S(=O)(=O)n2c3ccccc3n3ncc(-c4nnc(C)o4)c23)cc1
- growth [1]: 31.7%
- growth [2]: 55.7%
- growth [3]: 49%
- growth [4]: 37.3%
- growth [5]: 14.2%
- growth [6]: 66%
- growth [7]: 31.2%
- growth [8]: 27.4%
- growth [9]: 42.7%
- growth [10]: 7.03% (active)

SMILES: Cc1cc(Cl)ccc1NS(=O)(=O)c1ccc(-c2cnc(C3CC3)o2)cc1
- growth [1]: 31.1%
- growth [2]: 27.7%
- growth [3]: 50.7%
- growth [4]: 48.5%
- growth [5]: 12.2%
- growth [6]: 58.3%
- growth [7]: 13.5%
- growth [8]: 28.4%
- growth [9]: 28.6%
- growth [10]: -11% (active)

SMILES: CN(C)CCCNc1nc2ccccc2c2c(=O)c3cc(F)ccc3sc12
- growth [1]: 70.6%
- growth [2]: 91.5%
- growth [3]: 71.2%
- growth [4]: 65%
- growth [5]: -1.74% (active)
- growth [6]: 24%
- growth [7]: 39.2%
- growth [8]: 57%
- growth [9]: 59.3%
- growth [10]: -34.1% (active)
